From the supplement of paper PMC6555819

Columns and labels:
Assay in all cases: PBM binding z-score (relative to random genomic background probes); higher = stronger binding; sequences stand for … in GC…GCGATTGACAGCGTAGAATGAAGG
[1] = tested on: FXR:RXRa (NR concentration 270 nM, RXRa partner concentration 90 nM)
Outline: (§1)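 Probes were double-stranded and carried 34-nt variable regions with direct-repeat seeds, single-nucleotide variants, half-site ablations and random human genomic background sequences, printed on custom Agilent 4×180K protein-binding microarrays. Arrays were incubated 1 h with ligand-free nuclear receptor dimers in PBS pH 7.4, 2% milk, 0.02% Triton X-100, 1 mM DTT, 0.2 mg/mL BSA and 0.4 mg/ml salmon testes DNA. Antibodies against each partner (one per run) detected binding, and scanned fluorescence was regression-normalized. Binding z-scores use the random background probes as reference.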

[2] = tested on: LXRa:RXRa (NR concentration 270 nM, RXRa partner concentration 90 nM)
Outline: as §1

[3] = tested on: LXRa homodimer (NR concentration 270 nM)
Outline: as §1

[4] = tested on: LXRb:RXRa (NR concentration 270 nM, RXRa partner concentration 90 nM)
Outline: as §1

[5] = tested on: LXRb homodimer (NR concentration 270 nM)
Outline: as §1

[6] = tested on: PPARa:RXRa (NR concentration 270 nM, RXRa partner concentration 90 nM)
Outline: as §1

[7] = tested on: PPARg:RXRa (NR concentration 180 nM, RXRa partner concentration 90 nM)
Outline: as §1

[8] = tested on: PPARg:RXRa 270nM:90nM, anti-RXR (NR concentration 270 nM, RXRa partner concentration 90 nM)
Outline: as §1

[9] = tested on: PPARg:RXRa 30nM:10nM, anti-RXR (NR concentration 30 nM, RXRa partner concentration 10 nM)
Outline: as §1

[10] = tested on: PPARg:RXRa 90nM:30nM, anti-RXR (NR concentration 90 nM, RXRa partner concentration 30 nM)
Outline: as §1

Row | Sequence | PBM binding z-score [1] | PBM binding z-score [2] | PBM binding z-score [3] | PBM binding z-score [4] | PBM binding z-score [5] | PBM binding z-score [6] | PBM binding z-score [7] | PBM binding z-score [8] | PBM binding z-score [9] | PBM binding z-score [10]
1 | CGAACTAGGTCATTTACAGGACAGTGAATAGTAA | 4.33 | 3.3 | 1.29 | 2.69 | 0.887 | 4.56 | 6.79 | 6.09 | 3.53 | 5.66
2 | CCTAGCAGGCAAGGGTCACTCAAGCATTTCGCTT | 2.9 | 2.67 | -0.242 | 2.45 | -0.627 | 3.8 | 1.77 | 3.27 | 0.737 | 2.48
3 | TCTAGTAGTTGATTAGGGCAACCGAAACAGCGGA | 0.323 | 0.0277 | -0.246 | 0.0544 | -0.448 | 0.658 | 0.17 | 1.41 | 2.74 | 2.06
4 | TCTATCAGTTGAAGGGCAACCGACGAGTCCGTTT | 0.369 | 0.777 | -0.273 | 0.501 | -0.0897 | 0.935 | 0.152 | 2 | 3.44 | 2.89
5 | GCTTCTAGGTCAACTGATGGTCAGCTAAAGCTCG | 4.49 | 3.12 | 0.562 | 2.48 | 1.06 | 4.69 | 6.35 | 5.64 | 3.01 | 5.05
6 | CGTCCGAGGTCAGAGAGGTCAGTGAATGCCGAGT | 6.42 | 5.78 | 3.42 | 5.43 | 0.406 | 5.62 | 4.63 | 5.26 | 2 | 4.02
7 | TCATATAGGTAAACAGGTGAAACTCCGTAAGTTA | 0.937 | 1.06 | 0.143 | 0.976 | -0.264 | 2.64 | 2.96 | 3.47 | 4.07 | 3.7
8 | AGAATGAGGTAACCAAAGATCAGGGAAACGCTTG | -0.0845 | 3.81 | -0.311 | 0.439 | -0.22 | 1.21 | 1.15 | 0.888 | 0.575 | 0.541
9 | ACTAGCAGGCCAAGTATGGGTCACTCAAACAAAG | 0.0234 | 0.143 | -0.148 | 0.932 | -0.854 | 1.74 | 0.661 | 0.755 | -0.094 | 0.375
10 | AGTCAAAGCTCACTAGGTAACGTAAGATTCAGCT | -0.693 | -0.67 | -0.464 | -0.615 | -0.437 | 0.637 | 0.855 | 0.165 | 0.0714 | -0.118
11 | TCTAGCAGGCCAGGGGGTCACTCAAGAGGTACGG | 3.31 | 3.16 | 0.394 | 5.14 | 4.6 | 4.64 | 2.95 | 4.66 | 3.29 | 4.43
12 | GATACAGGGTCTGCTAGAGGCCAGAGTATGGAAA | -0.351 | -0.359 | -0.605 | -0.772 | -0.649 | -0.759 | 0.108 | -0.444 | -0.281 | -0.382
13 | CGTCCAAGGTCAGAGATGTCAGTGAATGCCGAGT | 4.67 | 2.73 | 0.142 | 1.82 | -0.161 | 3.59 | 2.24 | 2.19 | 0.132 | 1.04
14 | ATCGAAAGGTCGTGAGCTGAGTATACAGAAAGGC | 4.79 | 3.91 | 0.0249 | 3.03 | 0.117 | 4.86 | 3.35 | 4 | 1.23 | 2.6
15 | ATCGAAAGGTCGAAGATGAGTATACCCACCCGAA | 3.83 | 3.21 | 0.43 | 2.41 | 0.732 | 4 | 2.52 | 2.37 | 1.04 | 1.8
16 | TATACAGGGTCAAAGGCCAGAGTACGAATGTCGA | 7.35 | 6.25 | 2.5 | 4.96 | 1.86 | 6.57 | 8.48 | 7.61 | 5.77 | 7.93

Row | Sequence | PBM binding z-score [1] | PBM binding z-score [2] | PBM binding z-score [3] | PBM binding z-score [4] | PBM binding z-score [5] | PBM binding z-score [6] | PBM binding z-score [7] | PBM binding z-score [8] | PBM binding z-score [9] | PBM binding z-score [10]
17 | GATACAGTGTCAGCTAGAGGCCAGAGTATGGAAA | -0.507 | -0.554 | -0.437 | -0.763 | -0.98 | -0.257 | 0.158 | -0.349 | -0.273 | -0.224
18 | GTACCAAGGTGAATAGGTGGTTGATGAGTAGGCG | 0.118 | 0.242 | -0.513 | -0.25 | -0.203 | 0.864 | 0.851 | 0.683 | 0.0319 | 0.389
19 | CAGCCTAGGTCAGGGCCAGTATGGGAGGAACGTT | 1.41 | 0.705 | -0.724 | 0.176 | -1.05 | 2.06 | 0.648 | 0.825 | -0.673 | 0.0186
20 | CTCGAACGGTCGGTTGAGGTGAGTATACGGATAA | 0.102 | -0.565 | -0.727 | -0.59 | -0.761 | -0.3 | -0.199 | -0.622 | -0.623 | -0.601
21 | TCTAGTTGGTCACGGAGGTAACACACGACGGGTA | 0.499 | 0.13 | -0.316 | 0.404 | 0.515 | 1.02 | 1.34 | 1.92 | 3.23 | 2.25
22 | TCATATAGGTAAAGGTTAAAGTCGAACGATATGA | 2.25 | 3.83 | 0.888 | 2.89 | 0.157 | 4.34 | 5.57 | 5.57 | 5.06 | 5.73
23 | GTACCAAGGTGAATAGGTCGTTGAAGAGTAGGCG | 1.03 | 0.815 | 0.077 | 0.828 | -0.492 | 2.34 | 1.56 | 2.06 | 0.379 | 1.17
24 | ACTAGCAGGCCAAGGGTCACGCAAGATTAGTCCG | 3.81 | 3.6 | 0.279 | 3.53 | -0.566 | 5.24 | 9.04 | 7.85 | 7.41 | 7.99
25 | GGGACTGGGGCATCAGCAGGTTACCATAACTTAA | 0.464 | 0.607 | 0.713 | 1.81 | 2.25 | 2.25 | 3.27 | 2.6 | 0.527 | 1.93
26 | CAAACTAGGTCAAGAGGTCTAAGTCCGCTTCCCG | 3.48 | 2.8 | 0.46 | 1.7 | -0.0852 | 4.97 | 7.75 | 6.93 | 4.73 | 6.71
27 | TCTTGTAGATCAACAGGAGGTTGAGAAAGATCGA | -0.0264 | -0.201 | -0.188 | -0.211 | -0.144 | 0.467 | -0.1 | 1.33 | 2.81 | 2.24
28 | ATATGTAGGTTAGCTGGGGTCATCCAGACTAGGC | 4.52 | 5.5 | 2.24 | 4.39 | 0.905 | 5.22 | 5.73 | 5.6 | 2.9 | 4.8
29 | TCGAGTAGGTTTGGGGCATTCAGAATGGCGTCGA | -0.5 | -0.529 | -0.289 | 0.316 | -0.295 | 0.0771 | -0.558 | 0.475 | 0.701 | 0.598
30 | ATACCAAGGTGATCGTGAGGTCGTTGTTACTAAC | 1.57 | 1.11 | 0.763 | 1.32 | 0.361 | 1.47 | 0.364 | 0.56 | -0.301 | 0.535
31 | CCTTATGGGTCACGAGGTTATAGCACGACGAGCG | 6.1 | 3.8 | 0.305 | 3.32 | -0.173 | 5.75 | 8.15 | 6.96 | 4.18 | 6.72
32 | TCTCGGAGGAGACGAAAGGTCAGAGCTCGACATC | 2.04 | 2.95 | 1.15 | 2.59 | -0.403 | 3.49 | 3.2 | 5.01 | 3.66 | 4.7
